# Data reported in PubChem BioAssay AID493168 (National Center for Advancing Translational Sciences (NCATS), 2011).
# Results filed as inconclusive are left out. The source made the active and inactive calls. Calls follow the shape of the dose curve; as a rule, active = well fitted inhibition curve with a large enough effect; inconclusive = small, poorly fitted or top-dose-only effect, or effect the other way; inactive = flat fitted curve, though single readings scatter.
# Biological target: Ubiquitin carboxyl-terminal hydrolase 2 (Homo sapiens) (UniProt O75604)
# Sequence (O75604 whole entry, looked up): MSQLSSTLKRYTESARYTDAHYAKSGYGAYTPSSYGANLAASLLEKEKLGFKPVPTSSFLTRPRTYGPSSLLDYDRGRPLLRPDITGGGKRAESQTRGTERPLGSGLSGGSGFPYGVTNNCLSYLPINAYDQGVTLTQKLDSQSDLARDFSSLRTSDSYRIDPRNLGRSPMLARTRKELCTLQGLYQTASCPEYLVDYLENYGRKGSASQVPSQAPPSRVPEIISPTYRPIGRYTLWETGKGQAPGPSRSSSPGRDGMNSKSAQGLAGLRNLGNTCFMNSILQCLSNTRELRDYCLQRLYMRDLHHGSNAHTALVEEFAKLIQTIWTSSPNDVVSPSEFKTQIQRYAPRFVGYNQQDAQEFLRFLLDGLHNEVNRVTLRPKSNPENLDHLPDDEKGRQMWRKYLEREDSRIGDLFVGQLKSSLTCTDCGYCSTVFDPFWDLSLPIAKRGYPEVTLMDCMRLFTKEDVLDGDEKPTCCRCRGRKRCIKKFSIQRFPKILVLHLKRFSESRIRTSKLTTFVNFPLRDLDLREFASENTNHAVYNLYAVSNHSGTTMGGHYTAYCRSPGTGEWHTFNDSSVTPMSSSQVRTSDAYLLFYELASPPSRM
# Experiment: Confirmation Assay for Inhibitors of Ubiquitin-specific Protease USP2a Using CHOP2 as the Reporter; also: nearly all actives have a fitted effect of over 55% in size;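 as to activity change, negative = inhibition: plate controls were DMSO wells for no effect and full inhibition by NEM control for full effect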
# Conditions: USP2 core, Ub-CHOP2 coupled reporter fluorescence; series mostly up to 38.3 µM; activity change, negative = inhibition: at the top concentration
# Source text: NIH Molecular Libraries Probe Centers Network [MLPCN] NIH Chemical Genomics Center [NCGC] MLSCN Grant: XO1-MH079852-01 PI Name: Nicholson, Ben. Progenra Inc, Malvern, PA NCGC Assay Overview: Homeostasis of cellular proteins is maintained through a combination of synthesis and degradation. The pathway that accounts for the majority of protein degradation is the ubiquitin-proteasomal pathway. Ubiquitin (Ub) is highly conserved in all cells and the generation of a multi-Ub chain typically targets proteins for degradation by the proteasome. However, ubiquitination is highly reversible and dynamic. Deubiquitination, the reverse process, is catalyzed through the action of enzymes referred to as isopeptidases or deubiquitinating enzymes (DUBs). This group of enzymes is collectively responsible for maintaining adequate pools of free ubiquitin and regulating the ubiquitination status of cellular proteins. The class of DUBs referred to as the ubiquitin-specific proteases (USP) family functions endoproteolytically to cleave Ub chains from a wide range of protein substrates. USP2a deubiquitinates fatty acid synthase (FASN) which has recently been identified as an emerging oncology target. To identify inhibitors of USP2a a cell-free assay was employed. […] The reporter enzyme chosen is an […] called CHOP2, which is activated when the Ub is cleaved by USP2. The free and now activated reporter can subsequently act on its reporter substrate. Thus, this coupled assay gives a fluorescent read-out at excitation/emission wavelengths of 485/531. The assay was developed by Progenra, Inc. and has been licensed for sale by LifeSensors, Inc. as Ub-CHOP2-Reporter-Kit (#PR1101).
# NCGC Assay Protocol Summary: The assay buffer, prepared fresh at the day of the assay, contains 20mM Tris-HCl pH 8.0, 2mM CaCl2, 2mM beta-Mercaptoethanol, 0.05% CHAPS. 3ul of 20nM (10nM final) USP2 core, which is stored on ice, is dispensed into a medium-binding black solid Kalypsys 1,536 well plate using the Kalypsys dispenser. The assay plate is then pinned with 23nL compound with the Kalypsys pintool in columns 5-48. The controls are pinned as follows: column 1 two-fold dilutions of 2M NEM in duplicate; column 2 2M NEM (final concentration 38.2mM); column 3&4 DMSO. The assay plate is incubated at RT for 30min. Subsequently, 1.5uL of 100nM (25nM final) Ub-CHOP2 and 1.5uL of 100nM (25nM final) Reporter Substrate (both stored on ice and protected from light) were dispensed into the plate using the Kalypsys dispenser. Plates were read after 60min RT incubation on a ViewLux (Perkin Elmer) plate reader using the following wavelengths Ex 485nm /Em 531nm. Data were normalized to the to AC100 inhibition (NEM). Concentration-response curves were fitted to the normalized data and the concentration-response curves were then classified based on curve quality (r2), response magnitude and degree of measured activity. The time zero reading was used to flag fluorescence artifacts. Keywords: ubiquitination, deubiquitination, proteases, profluorescent, MLSMR, MLPCN, NIH Roadmap, qHTS, NCGC
# Potency is read from the fitted curve at half-maximal effect.
SMILES,"activity change, negative = inhibition",Potency
COc1ccc(NC(=O)c2c(C)nn(Cc3ccccc3Cl)c2Cl)cc1Cl,1.39% (inactive),
Nc1ccc(S(=O)(=O)N2CCCCC2c2cccnc2)cc1 (stereo not drawn),5.3% (inactive),
CC(=Nc1ccc2c(c1)CCC2)c1c(O)n(C)c(=O)n(C)c1=O,0.651% (inactive),
O=C1NC(=O)N(Cc2ccco2)C(=O)/C1=C/C=C/c1ccco1,,13.1 µM (active)
O=C(COc1ccc(S(=O)(=O)N2CCOCC2)cc1)N1CCN(Cc2ccc3c(c2)OCO3)CC1,0.801% (inactive),
O=C1NC(=O)N(Cc2ccco2)C(=O)/C1=C/c1cccn1CCOc1ccccc1Cl,-3.58% (inactive),
O=c1[nH]c(=O)n(Cc2ccc(F)cc2)c(O)c1C=NCCCn1ccnc1,-3.8% (inactive),
O=C(O)c1cccc2c1NC(C(=O)O)C1CC(Sc3ccccc3[N+](=O)[O-])C(Cl)C21 (stereo not drawn),,7.36 µM (active)
CCCC1=C(C(=O)OCC)C2(C(=O)Nc3ccc(C)cc32)C(C#N)=C(N)O1 (stereo not drawn),3.9% (inactive),
COc1ccc(S(=O)(=O)Cc2ccc(C(=O)N3CCC4(CC3)OCCO4)o2)cc1,-0.023% (inactive),
O=C1NC(=S)N(c2ccccc2)C(=O)/C1=C/c1ccco1,,14.7 µM (active)
FC(F)(F)c1ccc2c(c1)N(CCCN1CCN(CCCl)CC1)c1ccccc1S2,0.492% (inactive),
CC1Oc2cc3c(-c4c(O)cc(O)c5c(O)c6c(cc45)OC(C)C(C)C6=O)c(O)cc(O)c3c(O)c2C(=O)C1C (stereo not drawn),,13.1 µM (active)
O=C1CC(=O)N(Cc2ccccc2)C(=O)N1CCCCCCN1C(=O)CC(=O)N(Cc2ccccc2)C1=O,-1.12% (inactive),
O=c1[nH]c(=S)n(Cc2ccco2)c(O)c1C=NCc1cccs1,-18.4% (inactive),
OC(c1ccncc1)(c1ccc(F)cc1)c1ccc(F)cc1,-3.95% (inactive),
NC(N)=N/N=C/c1ccc(N(c2ccccc2)c2ccccc2)cc1,,16.5 µM (active)
Cc1nn(Cc2ccc(Cl)cc2Cl)c(Cl)c1C(=O)Nc1ccc(OC(F)F)cc1,1.17% (inactive),
